Data: the supplement of paper PMC3334620
Over roughly 33,000 sequences, “E-score (-0.5 to 0.5)” has its median near -0.016; the highest 2% begin near 0.32. For the sample, the highest values were picked, then their nearest neighbours and some sequences at random.

Each sequence was assayed against T1, Stp1 (UniProt B3LFK1) (assay: PBM E-score (8-mer binding enrichment) (E-score (-0.5 to 0.5)); higher = stronger / more preferred TF binding). Settings: protein concentration: 200 nM; construct: GST-full length.
T1 sequence: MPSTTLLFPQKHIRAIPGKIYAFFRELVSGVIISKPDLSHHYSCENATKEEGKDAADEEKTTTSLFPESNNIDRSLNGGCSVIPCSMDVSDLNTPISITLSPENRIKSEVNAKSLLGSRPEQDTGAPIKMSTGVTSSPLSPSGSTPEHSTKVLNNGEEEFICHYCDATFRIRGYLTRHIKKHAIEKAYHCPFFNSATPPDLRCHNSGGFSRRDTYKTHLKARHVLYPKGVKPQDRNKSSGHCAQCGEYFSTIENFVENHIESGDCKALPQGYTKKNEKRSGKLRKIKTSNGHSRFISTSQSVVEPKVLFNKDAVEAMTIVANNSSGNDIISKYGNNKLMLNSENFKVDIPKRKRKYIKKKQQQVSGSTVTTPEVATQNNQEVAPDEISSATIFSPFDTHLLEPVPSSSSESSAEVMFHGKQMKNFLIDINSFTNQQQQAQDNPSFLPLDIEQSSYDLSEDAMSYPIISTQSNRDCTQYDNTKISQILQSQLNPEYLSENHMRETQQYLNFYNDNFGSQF
Description: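 Universal 'all 10-mer' protein binding microarrays (Agilent AMADID 015681) probed with GST-tagged S. cerevisiae TFs (full-length or DBD) made by in vitro transcription/translation (PURExpress), about 100-200 nM. Bound TF was detected with fluorescent anti-GST. Each ungapped 8-mer (which stands for itself and its reverse complement) is scored by the PBM enrichment score (E-score), a modified Wilcoxon-Mann-Whitney statistic from -0.5 to +0.5, computed with the Universal PBM Analysis Suite. Scale: above 0.35 generally sequence-specific binding.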

Sequence	PBM E-score
CGCGCCGA	0.362
AAGCCCCT	-0.287
ATCTATTG	0.0947
GAAACGCC	0.289
CAATACGG	0.32
AGGCACCC	-0.00944
CCAAAGAA	0.068
CTACGGTA	-0.146
AGGCGTCA	0.172
CGCGGCTA	0.397
AATATGCG	0.114
AGTTCGCC	0.159
CGTGCCCC	0.0449
CCCTCAGG	-0.224
AGTTCATG	0.0464
CACCGTTA	0.0959
CTTGCGCA	0.223
CAGTGCCA	-0.0624
ACGGCGTC	0.472
GGAGGCAC	0.148
AACACCCG	0.151
CCGTGGGA	0.047
CAACCACG	0.0433
ATCGGCCG	0.15
ACCAGGCT	-0.326

Sequence	PBM E-score
AACGGCTT	0.366
ACGCACGA	0.237
GACTGACC	-0.312
GCGTGCGA	-0.0235
CAATGCCA	0.0614
ACGGCCCA	0.333
AAGAGCCT	0.134
ATAGCCGC	0.298
AGGCGGCC	0.147
GAAATGCA	-0.0558
ACAGGGCT	-0.0531
AGGTGCCA	-0.0228
ACACGCCG	0.351
ACTCACAA	-0.0902
CCGAGCCA	-0.0385
CATCGCCG	0.375
CCGTGCCC	0.365
AACCGTGG	-0.00732
TAGGCGCA	0.155
CTCGCCGC	0.353
CGCTTGGC	0.0526
ATCGTTTC	-0.0261
CCGTTCCG	0.318
GAACTCCA	-0.0707
CCCGTGTA	0.0889

Sequence	PBM E-score
CTAACGGC	0.313
AACATAGG	0.0786
ATCAGTTG	0.00725
CTAAGGGC	-0.224
AGCTGCAC	-0.111
GAAAGGAC	0.0713
GTGCCTTA	0.367
ACCACGGG	-0.0439
CTGTCGCA	0.00593
AAGTGTGC	0.122
GTGGTGTA	0.0559
CAGCACGG	0.333
CAGCCACA	0.161
ACGAGGCC	0.016
GAAGAGGA	-0.286
TCGCGGAA	-0.0668
AGACGGGG	-0.154
ATGGCGTG	0.102
ATGCCGCC	0.386
AGCCGAAC	-0.0533
GAAAACGC	0.119
TACGGTAA	0.157
GAGGCGCC	0.414
GAAATTTC	-0.153
AGGCAGAG	-0.00743

Sequence	PBM E-score
CAATCCAA	0.0601
ACCAACGG	0.173
CAGTAGAG	-0.155
GCGCTCGA	0.0767
GAATCTCC	-0.122
ACGCCGAT	0.23
AATGTGGC	0.158
CTTAGCCA	0.13
GCGCGCGA	0.285
CGGCATAC	0.27
AACAGTCC	-0.215
AAACATTT	0.0291
GTGCGGCA	0.469
CCTACGGC	0.39
CCCCAGTC	-0.324
TCGCCGCA	0.448
GTAAGAGA	-0.0111
ATTCTCAA	0.152
CACAATGC	0.00061
CCGCGGCA	0.441
ATATCGAG	0.123
CGTGCCGA	0.352
CTATATTA	0.177
ATTGCCCG	-0.0444
GCGGCCCC	0.176

Sequence	PBM E-score
TCCCCAAA	-0.0405
ACTCCGCG	0.068
CGCAAAAG	0.0708
CCTGGCCG	-0.105
CGGCGCGC	0.475
AGCCGCAT	0.452
GTGCATAA	0.183
GAGGCAGC	0.0343
CTGCTGCA	-0.169
CCTAAAGC	0.00183
GCCGTACA	0.459
CCCCGCAC	-0.00823
CCGCACAA	0.285
CACCGCGC	0.166
CAGCGCCG	0.446
AGACGGAA	0.106
ACCTTTAC	0.0425
GGCCACAC	0.0354
CAGAGCTG	-0.147
CAAGCGGC	0.466
AAGCGGGT	-0.0561
AAAGCACT	-0.0405
AGCTATGA	-0.183
AGGCGACG	0.209
AGCACTTG	-0.266

Sequence	PBM E-score
GCAGAAAC	0.234
AGCCGTAA	0.31
AGGGACAT	0.0229
CCATACGC	0.0591
CCAGCGGC	0.256
GACGCCAC	0.0288
ATGAGAAT	0.146
GGGGGCAC	-0.266
TCTACCAA	-0.0725
CCCCCGTA	-0.238
CAGACGGG	-0.242
CAAAGCCG	0.316
TCTCGGCA	0.045
CGCGCGAG	0.239
ATAGGGAC	-0.211
GAAGGGCA	0.231
AGTCGAAC	-0.146
GCGCGGGA	0.163
ACCGTGCC	0.313
ACGGCTAG	0.235
CAAAGGCG	0.129
CCAGCCGC	0.125
AGTGGCAA	0.162
AAAATGCT	0.164
GTGAAGTA	-0.0855

Sequence	PBM E-score
GCGGCAAC	0.384
AGGCGGTA	-0.0932
GATGCCGA	0.29
CGCCGTTA	0.381
CGTATAAA	0.319
ACGCCCTA	0.127
AAACCGGG	-0.195
ATTTCGCC	0.336
GGCCCCCA	-0.406
CGGAGGAA	-0.229
CGCCAACG	0.0633
GACGGAAC	-0.0397
AGAGGCGC	0.327
AAATAAAC	0.218
GACCAACC	-0.152
GCGGCTCC	0.315
AGCCTGCG	-0.245
AGCAAGGC	0.29
AGTTTGGA	0.0815
CTGCTTAC	-0.0697
AACGGCCC	0.235
CGTGTGGA	0.016
